# Experimental data taken from PubChem BioAssay (NCATS).
# Inconclusive results are not listed. A call without a number means that no potency is given here. Active and inactive are the calls of the source. Calls come from the whole dose curve; as a rule, active = well fitted inhibition curve with a large enough effect; inconclusive = small, poorly fitted or top-dose-only effect; inactive = flat fitted curve, though single readings scatter.
# Test: P-glycoprotein substrates identified in KB-8-5-11 adenocarcinoma cell line, qHTS therapeutic library screen (AID 1346987); note: nearly all actives have a fitted effect of over 65% in size
# Details: KB-8-5-11 (P-gp overexpressing) viability, CellTiter-Glo, 72 h; series mostly up to 44.5 µM
# In short: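 KB-8-5-11: colchicine-selected sub-line of KB-3-1 over-expressing P-gp; assay medium lacked colchicine. 72 h drug exposure at 37 degree C, CellTiter-Glo.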
# Potency is the fitted concentration of half-maximal effect.
row,Compound,Potency
1,Cn1ccc(NC(=O)c2cc(Oc3ccc(C(=O)N4CCC4)c(F)c3)c3c(c2)OC(C)(C)C3)n1,inactive
2,Cc1cc(F)ccc1-c1nc(NCCN=C(N)NC#N)nc2c1ccc(=O)n2-c1c(F)cccc1F,inactive
3,Cc1cc(C)c(-n2cc(C)c3c(Cl)nc(C)nc32)c(C)c1,inactive
4,C[C@@H](O[C@H]1OCCN(Cc2nn(P(=O)(O)O)c(=O)[nH]2)[C@H]1c1ccc(F)cc1)c1cc(C(F)(F)F)cc(C(F)(F)F)c1,inactive
5,C=C(C(=O)OC)[C@@H]1CC=C2C=CC(=O)[C@H](C)[C@@]2(C)C1,inactive
6,C[C@@H](N[C@H]1CCCC[C@@H]1NC(=O)c1ccc(Cl)cc1)c1cccc2ccccc12,23.1 µM (active)
7,COc1ccc(OC)c(-c2ccc(NC(=O)c3ccncc3F)cc2)c1,inactive
8,O=C(NCCCNc1nc(Nc2cccc(CN3CCOCC3)c2)ncc1C1CC1)C1CCC1,10.3 µM (active)
9,Cc1ccc(C(=O)Nc2ccc(CN3CCN(C)CC3)c(C(F)(F)F)c2)cc1C#Cc1cnc2[nH]ncc2c1,20.6 µM (active)
10,C=C[C@@]1(C)CCC2C(=CCC3[C@]2(C)CCC[C@@]3(C)C(=O)O)C1 (stereo partly drawn),inactive
11,CC(NC(=O)Cc1cc(F)cc(F)c1)C(=O)NC1C(=O)N(C)c2ccccc2-c2ccccc21 (stereo not drawn),14.6 µM (active)
12,CC(C)C[C@@H]1NC(=O)[C@@H]2C[C@@]34C[C@@H]5[C@@]6(C)CCCC(C)(C)C6CC[C@@]5(C)N(c5ccccc53)[C@H]4N2C1=O (stereo partly drawn),inactive
13,CCCC(Nc1nc(-c2ccc(NC(=O)NCC)c(OC)c2)ncc1C)c1cccnc1 (stereo not drawn),1.16 µM (active)
